Measurements reported in the supplement of paper PMC6555819.

What follows are sequences tested on PPARg DBDmut IVT, anti-PPARg (DBD mutation: PPARg1 K132A/R137A, NR concentration 270 nM) (assay: PBM binding z-score (relative to random genomic background probes); higher = stronger binding; sequences stand for … in GC…GCGATTGACAGCGTAGAATGAAGG).
Method in brief: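 Ligand-free nuclear receptor dimers were applied to custom Agilent 4×180K protein-binding microarrays whose double-stranded probes carried direct-repeat seeds, single-nucleotide variants, half-site ablations and random human genomic background sequences in 34-nt variable regions. Incubation lasted 1 h. Binding z-scores were computed against the random background probes from regression-normalized fluorescence.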

Compared with CGATCTAGGTCACCAGGACAGTGAAGAGGTTGGA, CGAACTAGATCACCAGGACAGTGAAGAGGTTGGA is lower in PBM binding z-score: 0.925 for the first, -0.163 for the second.

Going from CGAACTAGGTCACCTGGACAGTGAAGAGGTTGGA to ATATGTAGGTTAGGGTCTTTCAGAAAGTAGGGAA, the PBM binding z-score rises from -0.299 to 2.64.

Compared with CGAACTAGGTCAAAGGACAGTGGAAGGCGACGTA, CGAACTAGGTCACCAGGACAGTGCAGAGGTTGGA is lower in PBM binding z-score: 1.31 for the first, 0.713 for the second.

Going from CGAACTAGGTCAAAGGACAGTGATAGGCGACGTA to ATATGTAGGTTAGTGTCATTCAGAAAGTAGGGAA, the PBM binding z-score rises from 0.359 to 2.47.

Compared with CGTACTAGGTCACCAGGACAGTGAAGAGGTTGGA, ATATGTAGGTTAGGCTCATTCAGAAAGTAGGGAA is lower in PBM binding z-score: 4.96 for the first, 1.4 for the second.

Compared with ATATGCAGGTTAGGGTCATTCAGAAAGTAGGGAA, CGAACTAGGTCACCAGGAGAGTGAAGAGGTTGGA is higher in PBM binding z-score: 1.24 for the first, 3.69 for the second.

Compared with CGAACTAGGTCAAATGACAGTGAAAGGCGACGTA, CGAACTAGGTCAAAGGACAGTGACAGGCGACGTA is lower in PBM binding z-score: 2.82 for the first, 1.51 for the second.

First: ATAAGTAGGTTAGGGTCATTCAGAAAGTAGGGAA
Second: CGAACTAGGTCACCAGGACAGTAAAGAGGTTGGA
The PBM binding z-score of the first is lower: 2.11 for the first, 5.2 for the second.

Compared with ATATGTAGGTGAGGGTCATTCAGAAAGTAGGGAA, CGAACTAGGTCAGCAGGACAGTGAAGAGGTTGGA is lower in PBM binding z-score: 2.2 for the first, 0.821 for the second.

Going from CGAACTAGGTCAAAGGACAATGAAAGGCGACGTA to CGATCTAGGTCAAAGGACAGTGAAAGGCGACGTA, the PBM binding z-score rises from 0.575 to 1.86.

Compared with ATATGTAGGTTAGAGTCATTCAGAAAGTAGGGAA, CGAACTAGGTCACCAGGACAGTGAAGAGGTTGGA is higher in PBM binding z-score: 1.55 for the first, 4.55 for the second.

Going from ATATGTAGGCTAGGGTCATTCAGAAAGTAGGGAA to CGAACTTGGTCACCAGGACAGTGAAGAGGTTGGA, the PBM binding z-score falls from 0.962 to -0.841.

Going from ATATGTAGGTTAGGGGCATTCAGAAAGTAGGGAA to ATATGTAGGTTAGGGTCATTAAGAAAGTAGGGAA, the PBM binding z-score rises from 1.93 to 3.64.

Compared with ATATGTAGGTTTGGGTCATTCAGAAAGTAGGGAA, ATATGTAAGTTAGGGTCATTCAGAAAGTAGGGAA is higher in PBM binding z-score: 1.3 for the first, 1.73 for the second.

Going from ATATGAAGGTTAGGGTCATTCAGAAAGTAGGGAA to CGAACTAGGTCAATGGACAGTGAAAGGCGACGTA, the PBM binding z-score rises from 1.79 to 4.35.

First: CGAACTAGGTAACCAGGACAGTGAAGAGGTTGGA
Second: ATATGGAGGTTAGGGTCATTCAGAAAGTAGGGAA
The PBM binding z-score of the first is lower: -0.0996 for the first, 1.73 for the second.

Compared with CGAACTAGGTCACCAGGGCAGTGAAGAGGTTGGA, CGAACTAGGTCACCAGGACATTGAAGAGGTTGGA is lower in PBM binding z-score: 0.642 for the first, 0.336 for the second.

Compared with CGAACTAGGTCAAAGGACAGCGAAAGGCGACGTA, CGAACTAGGCCACCAGGACAGTGAAGAGGTTGGA is lower in PBM binding z-score: 0.805 for the first, -0.0856 for the second.

Compared with CGAACTAGGGCACCAGGACAGTGAAGAGGTTGGA, CCAACTAGGTCACCAGGACAGTGAAGAGGTTGGA is higher in PBM binding z-score: -0.192 for the first, 1.95 for the second.

CGAACTAGGTCAAAGTACAGTGAAAGGCGACGTA gave a PBM binding z-score of 3.06.
